According to PubChem BioAssay:
The source made the active and inactive calls.

How the values were obtained:
[1] = test system: Plasmodium falciparum Sir2 (PF13_0152, Sir2A); assay: Plasmodium falciparum Sir2A binding compounds – biochemical, small-molecule microarray, 635 nm fluorescence, primary screen (AID 1098); conditions: fluorescence 635 nm, higher = more signal;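 also: score merges spot fluorescence intensity with its signal-to-noise ratio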
[2] = probe aDKK1 binding to arrayed compounds – biochemical, biotinylated probe, 635/667 nm fluorescence, primary screen (AID 1099); conditions: small-molecule microarray, higher = more signal;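 also: score merges 667nm spot fluorescence with signal to noise across triplicate slides; reference of the scale not given here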
[3] = probe aCHRDL2 binding to arrayed compounds – biochemical, biotinylated probe, 635/667 nm fluorescence, primary screen (AID 1100); conditions: small-molecule microarray, higher = more signal
[4] = change in splice reporter luminescence, either direction, cell-based, HEK293, spliceosome inhibition project, primary screen (AID 1101); conditions: HEK293 splicing luciferase reporter, 24 h, higher = more signal, called active from +8 up or from −8 down;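 also: HEK293 cells carrying a splicing-competent luciferase reporter gene; test concentration not given here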
[5] = target: Fibroblast growth factor 10 (Homo sapiens) (UniProt O15520); assay: compounds binding fibroblast growth factor 10 – biochemical, small-molecule microarray, 635 nm fluorescence, primary screen (AID 1102); conditions: FGF10 binding, fluorescence 635 nm, higher = more signal
Sequence of Fibroblast growth factor 10 (Homo sapiens) (O15520 whole entry, looked up): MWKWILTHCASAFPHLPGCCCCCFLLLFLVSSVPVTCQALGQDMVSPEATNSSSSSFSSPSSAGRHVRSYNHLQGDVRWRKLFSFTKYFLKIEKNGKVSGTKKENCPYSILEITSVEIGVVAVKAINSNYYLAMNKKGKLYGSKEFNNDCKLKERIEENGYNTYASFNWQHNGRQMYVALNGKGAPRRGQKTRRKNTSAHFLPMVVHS

[6] = test system: glycogen synthase kinase-3 (GSK3A per assay name; protocol says GSK3B); assay: compounds binding glycogen synthase kinase-3 – biochemical, small-molecule microarray, 635 nm fluorescence, GSK3A, primary screen (AID 1103); conditions: fluorescence 635 nm, higher = more signal; also: the record names both GSK3A and GSK3B
[7] = target: Epidermal growth factor receptor (Homo sapiens) (UniProt P00533); assay: compounds binding epidermal growth factor receptor – biochemical, small-molecule microarray, 635 nm fluorescence, primary screen (AID 1104); conditions: EGFR binding, higher = more signal;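 also: score merges 667 nm emission intensity with spot signal to noise over triplicate slides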
Sequence of Epidermal growth factor receptor (Homo sapiens) (P00533 whole entry, looked up): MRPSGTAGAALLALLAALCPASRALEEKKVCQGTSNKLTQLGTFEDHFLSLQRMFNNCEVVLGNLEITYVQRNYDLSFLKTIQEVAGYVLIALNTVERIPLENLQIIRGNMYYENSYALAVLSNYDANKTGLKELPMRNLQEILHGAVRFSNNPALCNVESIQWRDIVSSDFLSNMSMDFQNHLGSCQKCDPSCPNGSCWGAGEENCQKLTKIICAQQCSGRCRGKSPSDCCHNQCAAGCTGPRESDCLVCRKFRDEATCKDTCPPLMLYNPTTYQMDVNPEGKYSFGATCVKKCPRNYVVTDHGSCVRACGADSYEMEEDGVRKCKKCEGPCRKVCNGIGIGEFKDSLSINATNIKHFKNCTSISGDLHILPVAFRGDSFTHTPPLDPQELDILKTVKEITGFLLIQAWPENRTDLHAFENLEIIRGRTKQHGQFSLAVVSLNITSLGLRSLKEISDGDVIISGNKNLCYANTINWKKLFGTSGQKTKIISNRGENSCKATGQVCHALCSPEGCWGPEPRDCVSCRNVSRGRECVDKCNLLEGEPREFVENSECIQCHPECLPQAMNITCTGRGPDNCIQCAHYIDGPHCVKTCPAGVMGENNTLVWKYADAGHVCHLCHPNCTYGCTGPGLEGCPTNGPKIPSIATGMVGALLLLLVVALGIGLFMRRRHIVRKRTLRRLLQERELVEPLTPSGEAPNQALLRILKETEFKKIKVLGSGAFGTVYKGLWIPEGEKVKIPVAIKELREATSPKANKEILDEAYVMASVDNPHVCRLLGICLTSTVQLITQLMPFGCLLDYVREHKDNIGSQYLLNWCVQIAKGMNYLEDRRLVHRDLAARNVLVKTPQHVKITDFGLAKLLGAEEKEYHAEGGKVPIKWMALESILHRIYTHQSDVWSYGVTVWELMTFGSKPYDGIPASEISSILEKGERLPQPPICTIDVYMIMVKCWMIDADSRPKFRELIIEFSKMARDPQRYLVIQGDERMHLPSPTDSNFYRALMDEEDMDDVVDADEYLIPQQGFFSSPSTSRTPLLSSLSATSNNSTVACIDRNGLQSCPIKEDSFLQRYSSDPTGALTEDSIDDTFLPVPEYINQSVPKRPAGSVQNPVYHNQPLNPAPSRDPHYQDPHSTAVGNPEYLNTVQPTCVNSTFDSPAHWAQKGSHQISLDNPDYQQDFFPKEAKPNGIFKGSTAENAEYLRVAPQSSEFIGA

[8] = target: Follistatin-related protein 3 (Homo sapiens) (UniProt O95633); assay: compounds binding follistatin-related protein 3 – biochemical, small-molecule microarray, 635 nm fluorescence, primary screen (AID 1105); conditions: FSTL3 binding, higher = more signal;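 also: score merges emission near 667 nm and signal to noise per printed spot across three slides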
Sequence of Follistatin-related protein 3 (Homo sapiens) (O95633 whole entry, looked up): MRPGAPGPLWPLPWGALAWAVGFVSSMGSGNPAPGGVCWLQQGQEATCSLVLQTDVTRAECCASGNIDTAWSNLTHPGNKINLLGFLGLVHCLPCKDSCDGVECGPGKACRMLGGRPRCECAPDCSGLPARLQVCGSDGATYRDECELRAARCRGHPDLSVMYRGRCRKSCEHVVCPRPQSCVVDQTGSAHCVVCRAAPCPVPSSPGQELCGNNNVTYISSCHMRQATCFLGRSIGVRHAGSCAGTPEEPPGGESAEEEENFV

[9] = target: Dickkopf-related protein 1 (Homo sapiens) (UniProt O94907); assay: small molecules binding DKK1 protein – biochemical, small-molecule microarray, 635 nm fluorescence scan, primary screen (AID 1106); conditions: higher = more signal;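 also: score merges emission near 667 nm with signal to noise over three replicate slides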
Sequence of Dickkopf-related protein 1 (Homo sapiens) (O94907 whole entry, looked up): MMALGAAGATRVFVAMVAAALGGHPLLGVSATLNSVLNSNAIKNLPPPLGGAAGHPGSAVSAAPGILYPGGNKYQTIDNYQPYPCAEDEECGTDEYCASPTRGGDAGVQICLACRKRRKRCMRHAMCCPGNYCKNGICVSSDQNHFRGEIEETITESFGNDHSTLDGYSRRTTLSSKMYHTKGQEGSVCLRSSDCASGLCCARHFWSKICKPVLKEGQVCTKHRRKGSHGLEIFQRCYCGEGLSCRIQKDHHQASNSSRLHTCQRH

[10] = test system: Inhibin beta A chain (activin A); assay: small molecules binding activin A – biochemical, small-molecule microarray, 635 nm fluorescence scan, primary screen (AID 1107); conditions: INHBA, higher = more signal;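 also: mouse activin A protein probed at 4.33 µg/mL on printed slides; score merges bound-protein fluorescence near 667 nm with spot signal-to-noise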

SMILES	composite z-score [1]	composite z-score [2]	composite z-score [3]	z-score [4]	composite z-score [5]	composite z-score [6]	composite z-score [7]	composite z-score [8]	composite z-score [9]	composite z-score [10]
CC(C)(C)OC(=O)COc1cccc(C(=O)CCN2CCOCC2)c1	0.213	0.684	0.929	0.849 (inactive)	-0.189	0.136	-0.67	-0.272	-0.285	1.54
C=CCC(OC(C)=O)[C@@H]1[C@@H](N(Cc2ccc(-c3ccccc3)cc2)C(=O)c2ccc(-c3ccccc3)cc2)c2cc(OCCCO)ccc2N1C(=O)c1ccc2ccccc2c1 (stereo not given in full)	-0.519	-0.302	0.306	-1.22 (inactive)	-0.015	-0.0147	-0.175	0.453	0.0004	0.82
NC(=O)[C@@]1(Cc2ccccc2)COC(c2ccc(OCCCO)cc2)=N1	0.0491	0.618	0.836	0.444 (inactive)	0.594	-0.923	-0.377	-0.807	-0.636	0.663
COc1cc2c(cc1O)C(C1CC1)N(C)CC2 (stereo not given)	0.353	0.211	0.583	-0.451 (inactive)	-0.382	-1.3	-1.17	-0.57	-0.896	0.942
C=CCOC(=O)[C@@]1(Cc2ccccc2)C[C@H]2CO[C@H](c3ccc(OC)cc3)N2C1=O	0.335	-0.0298	-0.0084	-0.543 (inactive)	0.25	-0.0535	0.201	0.2	0.286	0.351
NC(=O)NCC#Cc1ccc2c(c1)[C@]1(C(=O)N2)[C@H](C(=O)N2CCN(c3ncccn3)CC2)[C@H]2C(=O)O[C@H](c3ccccc3)[C@H](c3ccccc3)N2[C@@H]1c1ccc(O)cc1	0.615	0.287	0.208	-0.534 (inactive)	1.21	-0.0752	0.755	1.41	0.704	-0.131
CN1C2C=C(CCCO)C(C3C(=O)N(C(N)=O)C(=O)C32)C1C1CC1 (stereo not given)	-0.149	-0.105	0.1	0.93 (inactive)	-0.0933	-0.0699	-0.0436	-0.785	0.0144	-0.393
CCCCC[C@H]1OC[C@@]23C=C(Br)[C@@H](CC12)[C@@]1(CO1)C3=O (stereo not given in full)	-0.501	-0.323	-0.515	0.424 (inactive)	0.106	-0.0067	0.0985	-0.0915	0.103	0.0936
COC(=O)[C@@]1(Cc2ccc(F)cc2)[C@H]2c3cc(C(=O)N(C)C)n(Cc4ccc(OC(F)(F)F)cc4)c3C[C@H]2CN1C(=O)c1ccccc1	0.19	-0.0448	0.183	1.32 (inactive)	0.251	0.22	0.18	0.298	0.0583	0.401
O=C1CS(=O)(=O)C(c2cccc([N+](=O)[O-])c2)N1c1ccccc1 (stereo not given)	0.175	0.913	0.157	-0.856 (inactive)	1.03	0.117	0.591	0.6	0.625	0.32
COc1ccc(CCNC(=O)[C@@]2(c3ccc([N+](=O)[O-])cc3)CC(=O)N(C3CCCCC3)[C@@H]2c2ccc(CO)cc2)cc1	0.54	0.701	0.806	-0.134 (inactive)	0.525	1	-0.155	0.211	0.214	0.249
CC1CC/C=C\[C@H]2OC34C=CCN(c5ccc(Cl)cc5)C(=O)[C@H]3N(C(C)CO)C(=O)[C@]4(C)C2C(=O)O1 (stereo not given in full)	0.365	-0.132	0.158	-0.718 (inactive)	-0.39	-0.793	-0.955	-1.43	-0.945	0.896
CC(=O)NCCCC[C@@H]1NC(=O)[C@@H]2C[C@H](C(=O)NCCCCCN)[C@H](c3ccc(O)cc3)N2C1=O	1.49	1.07	0.656	0.194 (inactive)	1.23	1.28	0.662	1.02	1.33	1.26
CO[C@H]1O[C@H](CO)[C@@H](OC(=O)Nc2ccccc2)[C@H](OC(=O)c2cc3ccccc3[nH]2)[C@H]1OC(=O)c1cc2ccccc2[nH]1	0.494	0.576	0.759	-0.447 (inactive)	1.35	0.126	-0.551	0.306	0.201	0.9
COc1ccc([Si](C)(C)[C@@H]2[C@@H](CC(=O)N(CCO)Cc3ccccc3)O[C@]3(C(=O)N(Cc4cccc(N5CCCCC5=O)c4)c4ccccc43)[C@H]2C)cc1	1.16	-0.0247	0.505	-0.166 (inactive)	0.883	0.1	0.242	0.84	0.419	0.493
CCOC(=O)C[C@H]1[C@H](OC(=O)c2ccc(C(=O)c3ccccc3)cc2)[C@@H](NC(=O)c2ccc(-c3ccccc3)cc2)c2cc(OCCCO)ccc2N1C(=O)Cc1ccc(OC)cc1	0.0732	0.223	0.777	-0.213 (inactive)	0.0382	0.0652	-0.274	0.0472	-0.537	0.783
O=C1OCCC=C[C@H]2OC34C=CCN(Cn5nnc6ccccc65)C(=O)[C@H]3N(CCCO)C(=O)[C@@H]4C12 (stereo not given in full)	-0.783	-0.264	0.0963	-1.05 (inactive)	-0.583	-0.789	-0.72	-1.46	-0.454	0.148
COC(=O)C1=CC(CCCO)=CC(c2cccs2)N(Cc2cccc(OC(F)(F)F)c2)C=C1C(=O)OC (stereo not given)	0.0898	0.524	0.574	0.955 (inactive)	0.67	1.09	0.179	0.989	-0.149	1.09
COC(=O)[C@@]1(Cc2ccc(F)cc2)[C@H]2c3cc(C(=O)N4CCCC4)n(Cc4ccc(C)c(F)c4F)c3C[C@H]2CN1C(=O)c1ccccc1	0.961	0.902	0.931	-4.09 (inactive)	-0.291	-0.931	-0.499	-1.07	-0.453	1.42
CC(C)N1CC=CC23O[C@@H]4C=CCCOC(=O)C4[C@H]2C(=O)N(CCCO)[C@@H]3C1=O (stereo not given in full)	0.415	-0.137	0.0009	-1.38 (inactive)	-0.264	-0.322	-1.07	-0.317	-0.183	0.864
C=C[C@H](C)[C@H](OC(=O)Nc1ccc(SC)cc1)c1ccc(OCCO)cc1	1.12	0.157	0.916	-3.34 (inactive)	0.515	0.394	0.183	0.42	0.148	0.081
COc1ccc([C@H]2OC[C@@H]3C[C@H](Cc4ccccc4)C(=O)N32)cc1	-0.33	-0.157	-0.598	-0.524 (inactive)	0.439	-0.0107	0.212	0.401	0.313	0.0048
C[C@@H]1NC(=O)[C@@H](Cc2ccccc2)NC(=O)[C@@]23C(=O)N[C@@H](Cc4ccccc4)C2[C@H](C)[C@@]2(C)O[C@H]2C3/C=C/C/C=C\CNC1=O (stereo not given in full)	1.02	-0.259	-0.17	0.138 (inactive)	-0.2	-0.769	-0.318	0.119	0.0252	1.16
CCCC1(C(=O)OC)C=C2C(=C(C)C(=O)C2C)CN1 (stereo not given)	-0.79	0.719	0.974	0.888 (inactive)	0.168	-0.636	0.0023	-0.105	-0.238	1.57
C#CCN([C@@H](Cc1ccccc1)C(=O)OC)[C@@H](/C=C/C1CC1)[C@H](O)Cc1ccccc1	-0.437	-0.575	0.37	0.414 (inactive)	-0.496	-0.489	-0.473	-0.494	-0.185	1.49
CN(C)CCCCCCNC(=O)[C@@H]1C[C@@H]2C(=O)N3CCC[C@H]3C(=O)N2[C@@H]1c1cccc(OCCO)c1	1.35	-0.0718	0.481	0.134 (inactive)	0.92	1.33	1.11	1.49	1.81	0.749
COC(=O)[C@@]1(Cc2ccc(F)cc2)[C@H]2c3cc(C(=O)N(C)C)n(CCc4ccc(OC)c(Br)c4)c3C[C@H]2CN1C(=O)c1ccccc1	0.514	1.1	0.732	1.6 (inactive)	0.856	0.182	-0.086	0.145	-0.257	1.01
